Assay outcomes from PubChem.
Compounds with a hit are over-represented: about 2.3% of the library has one in this group of screens.
Mcl1 Noxa PPI: disrupts binding of human Mcl-1 to Noxa peptide; Q07820; TR-FRET Mcl-1/Noxa peptide binding, 2 h; inhibition, % at 21.7 µM; hit rate 1.5% among 220,000;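 active = compounds that cut the protein-peptide binding signal by more than 50% relative to plate controls in a single-dose test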;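 note: His-tagged Mcl-1 with rhodamine Noxa BH3 peptide and terbium anti-His antibody; 0% = Mcl-1 plus Noxa peptide wells and 100% = peptide-only wells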
MCL1-BIM inh: inhibitors of human MCL1 binding to BIM-BH3 peptide; hit rate 0.68% among 320,000; inhibition, % at 10.9 µM; Q07820; GST-MCL1 / FITC-Bim-BH3 fluorescence polarization;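 active = inhibition above the mean inhibition of all tested compounds plus 3 SD, set per campaign, cut at about 40% in these data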;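 note: 0% = DMSO wells and 100% = unlabeled Bim-BH3 peptide control; higher means more loss of mP so more displacement of Bim peptide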
Mcl-1 Bim block: human Bim-Mcl-1 interaction inhibition | Q07820 | Bead-based flow cytometry, Bim peptide-Mcl-1 binding | inhibition, % at 10 µM | hit rate 0.1% among 190,000 | AID 1009; in the data active = inhibition above about 40%;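 note: 0% = no compound tracer wells and 100% = peptide blocker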
Mcl1 Bid PPI: disrupts binding of human Mcl-1 to Bid peptide; TR-FRET Mcl-1/Bid-Dy647 peptide binding, 1536-well; inhibition, % at 21.7 µM; hit rate 0.97% among 220,000; Q07820;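 active = compounds that cut the binding signal by more than half at the single screening dose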;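 note: His-tagged Mcl-1 with europium anti-His antibody binding Bid BH3 peptide; 0% = Mcl-1 plus peptide wells and 100% = peptide-only wells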
Bcl-xL primary: Bcl-xL (human) inhibition; GST-Bcl-xL / FITC-Bim BH3 peptide fluorescence polarization; AID 2129; inhibition, % at 10.9 µM; Q07817; hit rate 0.7% among 320,000;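 active = inhibition above the mean of all tested compounds plus 3 SD, cutoff set per campaign, cut at about 30% in these data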;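 note: 0% = DMSO wells and 100% = unlabeled Bim-BH3 peptide competitor; inhibitors lower millipolarization by displacing the labeled peptide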
Target sequence (Q07817 whole entry, looked up): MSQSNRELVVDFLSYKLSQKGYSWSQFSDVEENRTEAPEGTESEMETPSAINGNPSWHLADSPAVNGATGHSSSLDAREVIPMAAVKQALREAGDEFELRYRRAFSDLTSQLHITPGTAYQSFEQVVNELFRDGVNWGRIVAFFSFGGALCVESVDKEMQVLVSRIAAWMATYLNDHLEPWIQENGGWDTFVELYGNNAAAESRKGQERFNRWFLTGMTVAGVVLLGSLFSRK
GLD-1 RNA inh: GLD-1-TGE RNA interaction inhibition (C. elegans) | inhibition, % at 5.96 µM | purified GLD-1 + fluorescein TGE RNA, fluorescence polarization | Q17339 | hit rate 0.44% among 320,000;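 active = percent inhibition above a per-plate cutoff, the plate mean of test compounds plus 3 SD, cut at about 30% in these data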;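 note: 0% = DMSO wells with GLD-1 and probe and 100% = wells lacking GLD-1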
Target sequence (Q17339 whole entry, looked up): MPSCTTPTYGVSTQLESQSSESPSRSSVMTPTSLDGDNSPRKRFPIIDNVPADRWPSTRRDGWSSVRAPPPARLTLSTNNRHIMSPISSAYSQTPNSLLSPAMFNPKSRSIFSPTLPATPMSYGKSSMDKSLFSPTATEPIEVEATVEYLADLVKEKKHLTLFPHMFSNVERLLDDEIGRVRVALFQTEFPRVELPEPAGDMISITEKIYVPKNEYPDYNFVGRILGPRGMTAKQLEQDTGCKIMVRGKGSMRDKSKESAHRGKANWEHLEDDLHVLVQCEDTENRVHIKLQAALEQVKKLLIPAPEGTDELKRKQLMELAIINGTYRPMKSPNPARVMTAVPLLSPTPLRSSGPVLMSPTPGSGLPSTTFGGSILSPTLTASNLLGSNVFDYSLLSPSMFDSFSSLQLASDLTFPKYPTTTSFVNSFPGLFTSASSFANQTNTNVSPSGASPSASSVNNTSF
* = called active by the depositor.

What do the screens show for `COc1ccc(F)cc1S(=O)(=O)n1nc(C)cc1C`?
MCL1-BIM inh: 8; Bcl-xL primary: 4; GLD-1 RNA inh: 4

Results for Cc1ccc2[nH]c3c(c2c1)CN(C(=O)CN1CCN(c2cccc(C)c2C)CC1)CC3 ?
Mcl1 Noxa PPI: 7; MCL1-BIM inh: 25; Mcl-1 Bim block: 0; Mcl1 Bid PPI: -8; Bcl-xL primary: 38*; GLD-1 RNA inh: 31

What do the screens show for `CC(OC(=O)Cn1[nH]c(=O)c2ccccc2c1=O)C(=O)Nc1cccc(Cl)c1` (stereo unspecified)?
MCL1-BIM inh: -13; Bcl-xL primary: -13; GLD-1 RNA inh: 0

What do the screens show for `N#CCCC(CCC#N)(CCC#N)c1cc[n+](CCc2ccccn2)cc1`?
MCL1-BIM inh: 8; Bcl-xL primary: 10; GLD-1 RNA inh: 6

How did O=C(Nc1ccc(F)cc1)Nc1ccc(Oc2ncnc3cc(Cl)ccc23)nc1 do in these assays?
Mcl1 Noxa PPI: -19; MCL1-BIM inh: 3; Mcl1 Bid PPI: 92*; Bcl-xL primary: 1; GLD-1 RNA inh: 7

Results for COc1ccc(C=Nc2cccnc2N)cc1 ?
MCL1-BIM inh: 45*; Bcl-xL primary: 46*; GLD-1 RNA inh: 64*

Results for COc1ccc(C(=O)N2CCN(Cc3ccccc3C)CC2)cc1OC ?
Mcl1 Noxa PPI: 12; MCL1-BIM inh: 1; Mcl-1 Bim block: 0; Mcl1 Bid PPI: 75*; Bcl-xL primary: 4; GLD-1 RNA inh: 5

How did O=C(O)c1cc(S(=O)(=O)NC(CO)C(O)c2ccc([N+](=O)[O-])cc2)ccc1Br (stereo unspecified) do in these assays?
MCL1-BIM inh: 17; Bcl-xL primary: 6; GLD-1 RNA inh: -4

How did Cc1ccc(C(=O)N/N=C(/CC(=O)c2cccs2)C(F)(F)F)cc1 do in these assays?
Mcl1 Noxa PPI: 34; MCL1-BIM inh: -4; Mcl-1 Bim block: -6; Mcl1 Bid PPI: -11; Bcl-xL primary: 0; GLD-1 RNA inh: 5

Results for COC(=O)Cc1nnc(Nc2cccc(C)c2)c2ccccc12 ?
Mcl1 Noxa PPI: 6; MCL1-BIM inh: -2; Mcl1 Bid PPI: -31; Bcl-xL primary: 6; GLD-1 RNA inh: 6

What do the screens show for `O=C(CNCc1ccncc1)Nc1cc(S(=O)(=O)N2CCCCC2)ccc1Cl`?
Mcl1 Noxa PPI: 35; MCL1-BIM inh: -2; Mcl-1 Bim block: -7; Mcl1 Bid PPI: 55*; Bcl-xL primary: 2; GLD-1 RNA inh: -14

How did CCOC(=O)N1CCN(c2nc3ccc(C(=O)c4ccccc4)cc3n3cnnc23)CC1 do in these assays?
Mcl1 Noxa PPI: 6; MCL1-BIM inh: 3; Mcl1 Bid PPI: 2; Bcl-xL primary: 8; GLD-1 RNA inh: -2

What do the screens show for `CCCc1cc(=O)[nH]c(-n2[nH]c3c(c2=O)CCCC3)n1`?
Mcl1 Noxa PPI: -8; MCL1-BIM inh: 40; Mcl-1 Bim block: -2; Mcl1 Bid PPI: -105; Bcl-xL primary: 47*; GLD-1 RNA inh: 29

What do the screens show for `O=C(Cn1cncc1-c1ccc([N+](=O)[O-])cc1)Nc1ccccc1F`?
Mcl1 Noxa PPI: 33; MCL1-BIM inh: 0; Mcl-1 Bim block: 3; Mcl1 Bid PPI: 11; Bcl-xL primary: 1; GLD-1 RNA inh: 33*

How did O=C(Nc1ccc([N+](=O)[O-])cc1)c1nc[nH]c1C(=O)NC1CCCCC1 do in these assays?
Mcl1 Noxa PPI: -14; MCL1-BIM inh: -3; Mcl-1 Bim block: -1; Mcl1 Bid PPI: -8; Bcl-xL primary: 1; GLD-1 RNA inh: 6

Results for COC(=O)c1ccc2nc(Nc3nc4c(F)cc(F)cc4s3)sc2c1 ?
Mcl1 Noxa PPI: 81*; MCL1-BIM inh: 0; Mcl-1 Bim block: -3; Mcl1 Bid PPI: 64*; Bcl-xL primary: 2; GLD-1 RNA inh: 0

What do the screens show for `O=C1N=c2ccccc2=C1c1sc(=S)n(-c2ccc(O)cc2)c1O`?
Mcl1 Noxa PPI: 70*; MCL1-BIM inh: 8; Mcl1 Bid PPI: 21; Bcl-xL primary: 12; GLD-1 RNA inh: 3

How did COc1ccc(NS(=O)(=O)c2ccc(N3CCOCC3)c(NC(=O)c3ccc(F)cc3)c2)cc1 do in these assays?
Mcl1 Noxa PPI: 21; MCL1-BIM inh: 7; Mcl-1 Bim block: -2; Mcl1 Bid PPI: 11; Bcl-xL primary: 4; GLD-1 RNA inh: -1

How did COc1ccc(C(=O)Nc2ccc(S(=O)(=O)Nc3cc(C)nc(C)n3)cc2)c(OC)c1 do in these assays?
Mcl1 Noxa PPI: 63*; MCL1-BIM inh: -9; Mcl-1 Bim block: -4; Mcl1 Bid PPI: -15; Bcl-xL primary: -6; GLD-1 RNA inh: 2

What do the screens show for `NC(=O)c1ccsc1NC(=O)COc1ccccc1`?
Mcl1 Noxa PPI: 29; MCL1-BIM inh: 43*; Mcl-1 Bim block: 0; Mcl1 Bid PPI: -4; Bcl-xL primary: 47*; GLD-1 RNA inh: 15

Results for CCOc1ccc(CCNC(=O)COC(=O)Cn2nc(C)c([N+](=O)[O-])c2C)cc1OCC ?
MCL1-BIM inh: 4; Bcl-xL primary: 7; GLD-1 RNA inh: -4

Results for COC(=O)CCCC1=CC2=C(c3ccccc3)C(=O)C(C)(OC(=O)C3CCCC3)C(=O)C2=CN1C1CCCC1 (stereo unspecified) ?
Mcl1 Noxa PPI: -2; MCL1-BIM inh: 15; Mcl1 Bid PPI: -117; Bcl-xL primary: 12; GLD-1 RNA inh: 10

What do the screens show for `CC(C)(C)N1[C@@H](CC(=O)O)c2cc(C(F)(F)F)ccc2S1(=O)=O`?
MCL1-BIM inh: 8; Bcl-xL primary: 3; GLD-1 RNA inh: 2

What do the screens show for `Cc1csc(SCC(=O)Nc2cc(S(=O)(=O)N(C)C)ccc2C)n1`?
MCL1-BIM inh: 1; Bcl-xL primary: 2; GLD-1 RNA inh: -3

How did Cc1cc(Cl)ccc1OCCCC(=O)NNC(=O)c1ccccc1O do in these assays?
MCL1-BIM inh: 5; Bcl-xL primary: 3; GLD-1 RNA inh: -1

What do the screens show for `c1ccc(-c2cc3ccccc3[nH]2)cc1`?
MCL1-BIM inh: -13; Bcl-xL primary: 3; GLD-1 RNA inh: 4

Results for COc1cc(C(F)(F)F)nc2ccc(C#CCOC(=O)Nc3ccccc3)cc12 ?
Mcl1 Noxa PPI: -16; MCL1-BIM inh: 5; Mcl1 Bid PPI: -10; Bcl-xL primary: 36*; GLD-1 RNA inh: 3

What do the screens show for `Cc1ccc2c(c1)N/C(=C(\C=C(/Cl)[N+](=O)[O-])[N+](=O)[O-])N2`?
Mcl1 Noxa PPI: 59*; MCL1-BIM inh: 5; Mcl-1 Bim block: 0; Mcl1 Bid PPI: 10; Bcl-xL primary: 1; GLD-1 RNA inh: -9

How did C#CCOCCOCCOCCNc1nc(N2CCN(C(=O)[C@H](C)n3cc(CCCN=C(N)N)nn3)CC2)nc(N2CCN(C(=O)[C@H](CCCCN)n3cc(CCCC)nn3)CC2)n1 do in these assays?
Mcl1 Noxa PPI: 40; Mcl-1 Bim block: -1; Mcl1 Bid PPI: 72*
